Screens: PubChem, Sanford-Burnham Center for Chemical Genomics
Shown are actives, neighbours in structure and some others; about 31% of the full set was active somewhere.
CYP2C9 act: CYP2C9 (human) activation | P11712 | recombinant CYP2C9, luciferin-H conversion, luminescence; stronger effect = higher value; factor 1 = untreated enzyme, 0 = blocked | activation factor at 5 µM | 1.4% of 96,000 active | AID 1024;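 active means activation factor of 2 or more for CYP2C9 at a 5 µM dose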
Target sequence (P11712 whole entry, looked up): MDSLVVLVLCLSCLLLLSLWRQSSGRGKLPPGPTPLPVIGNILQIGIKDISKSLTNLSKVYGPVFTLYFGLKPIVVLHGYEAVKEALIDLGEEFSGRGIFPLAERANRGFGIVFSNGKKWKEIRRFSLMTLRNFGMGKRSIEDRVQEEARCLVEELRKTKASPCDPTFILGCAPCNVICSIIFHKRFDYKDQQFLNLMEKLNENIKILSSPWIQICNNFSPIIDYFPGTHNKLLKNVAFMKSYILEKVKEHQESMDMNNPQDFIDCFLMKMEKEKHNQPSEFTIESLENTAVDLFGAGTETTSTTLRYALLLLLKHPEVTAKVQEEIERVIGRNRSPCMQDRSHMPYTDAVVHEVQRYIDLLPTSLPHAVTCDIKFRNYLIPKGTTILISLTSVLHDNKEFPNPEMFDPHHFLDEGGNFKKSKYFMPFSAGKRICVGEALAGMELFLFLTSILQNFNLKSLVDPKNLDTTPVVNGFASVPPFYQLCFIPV
CYP2C19 act: cytochrome P450 2C19 (human) activation; 96,000 tested, under 10 active; recombinant CYP2C19, luciferin-H EGE luminescence; stronger effect = higher value; 0 = fully inhibited enzyme, 1 = untreated enzyme; AID 1025; activation factor at 5 µM; P33261;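 active means activation factor of at least 2 at 5 µM in the primary screen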
CYP2C9 inhib: human CYP2C9 inhibition; CYP2C9 Supersomes, luciferin-H conversion, luminescence; inhibition, % at 5 µM; 20% of 96,000 active; AID 777; P11712;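 active means blocking of liver enzyme CYP2C9 beyond about 50% at 5 µM, limit read from the data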
CYP2C19 inhib: inhibitors of human CYP2C19; CYP2C19 Supersomes, luciferin-H EGE luminescence, 30 min; inhibition, % at 5 µM; 21% of 96,000 active; AID 778;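 active means CYP2C19 inhibition above a set limit at 5 µM in the primary screen, cut at about 50% in these data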
PLAP activator: human PLAP activation; activation fold at 20 µM; purified PLAP enzyme, luminescent substrate read-out; stronger effect = higher value; AID 696; 1.2% of 96,000 active; in the data active means activation fold above about 2
Of the large screens only hits and unclear results are named; the others gave an inactive call.

CN(CC(=O)NCc1ccc2c(c1)OCO2)S(=O)(=O)c1ccc(Br)s1	CYP2C9 inhib 89, CYP2C19 inhib 70
CCCCN(C(=O)NC(=O)Nc1ccccc1OCC)S(C)(=O)=O	CYP2C9 inhib 79, CYP2C19 inhib 54
CCCCCCC(=O)N/N=C/Cc1ccccc1	none
Cc1cc(C)n(C(=O)CNC(=O)CCc2ccccc2)n1	none
Cc1cc(C(=O)NCc2ccccc2)no1	none
C=CCOC(=O)C1=C(C)OC(N)=C(C#N)C1c1ccoc1 (stereo not given)	CYP2C19 inhib 82
O=C(Cc1ccc(Br)cc1)N1CCCCCC1	CYP2C19 inhib 53
COc1ccc(CCNC(=O)c2c(-c3ccccc3)noc2C)cc1OC	CYP2C9 inhib 85.6, CYP2C19 inhib 89.7
CC(C)CC(NC(=O)OC(C)(C)C)C(=O)NC(C(=O)NC(C)C(N)=O)C(C)C (stereo not given)	none
CCOc1ccc(NC(=O)c2cccc(-n3cnnn3)c2)cc1	none
Cc1cc(C)n2cc(CSc3nnc(N)s3)nc2n1	none
Cc1c(C)n(C(=O)CN2CCC(C)CC2)c2ccccc12	CYP2C19 inhib 57
Cc1ccc(-c2cc(C(=O)N/N=C/c3c(C)nn(C)c3C)c3ccccc3n2)cc1C	CYP2C9 inhib 97, CYP2C19 inhib 81
O=C(Nc1ccccc1)N1CCN(c2ncccn2)CC1	CYP2C9 inhib 51.8, CYP2C19 inhib 77.8
O=C(O)CSc1nnnn1-c1ccc2c(c1)OCCO2	none
CCOC(=O)c1cc2sccc2n1CC(=O)Nc1ccc2c(c1)OCCO2	none
Cc1nc(NC(=O)CCCC(=O)Nc2nc(C)c(C)s2)sc1C	CYP2C9 inhib 81
Cc1c(C(=O)NCCC2=CCCCC2)oc2ccc(S(=O)(=O)N3CCC4(CC3)OCCO4)cc12	none
Cc1cc(NC(=O)CSc2nc3sc4c(c3c(=O)n2C)CCCC4)no1	none
Cn1nc(C(F)(F)F)c(/C=N/OC(=O)c2ccc(Cl)cc2)c1Cl	none
OC(c1ccccc1)(c1ccc(F)cc1)C(c1ccccc1)N1CCOCC1 (stereo not given)	CYP2C19 inhib 68.7
Cc1c(C)n(CC(O)CN2C(=O)c3ccccc3S2(=O)=O)c2ccccc12 (stereo not given)	CYP2C9 inhib 97, CYP2C19 inhib 98
COc1ccc(N(CC(=O)N2CCCCC2)S(=O)(=O)c2ccccc2)c(OC)c1	CYP2C19 inhib 53
CCCOc1ccc2c3c(c(=O)oc2c1OCCC)CCCC3	none
O=c1[nH]c(SCc2n[nH]c(=S)n2-c2ccccc2)nc2sc3c(c12)CCC3	CYP2C9 inhib 72
Cc1c(C=O)c(C=O)c(C)n1Cc1ccccc1	CYP2C19 inhib 61.9
COc1cccc(NC(=O)CC2SC(=Nc3ccccc3)NC2=O)c1 (stereo not given)	CYP2C9 inhib 69.5, CYP2C19 inhib 62.9
CCC(NC(=O)NCCCn1ccnc1)(C(F)(F)F)C(F)(F)F	CYP2C9 inhib 85, CYP2C19 inhib 97
COc1ccc(Cc2nnc(NC(=O)c3c(-c4ccccc4)noc3C)s2)cc1	CYP2C9 inhib 93.1, CYP2C19 inhib 84.0
CCc1nc(SCC(=O)Nc2ccccc2C(=O)OC)n[nH]1	PLAP activator 2
CC(C)OC(=O)c1cccnc1SCC(=O)N(C)c1ccccc1	CYP2C19 inhib 69
Cc1cc(C)cc(N(CC(=O)NCc2cccnc2)S(C)(=O)=O)c1	CYP2C19 inhib 64
COCCCN1C(=O)c2[nH]nc(-c3cc(C)cc(C)c3O)c2C1c1ccc(O)c(OC)c1 (stereo not given)	CYP2C9 inhib 62.8, CYP2C19 inhib 87.3
O=C(NCC1CCCO1)C1CCN(S(=O)(=O)c2cccnc2)CC1 (stereo not given)	none
CC1CC(C)CN(CCCNC(=O)c2csc3c2CCCC3)C1 (stereo not given)	none
O=C(NC(=O)N1CCN(c2ccccc2F)CC1)c1ccccc1	CYP2C19 inhib 60
CC(C)(C)C(=O)c1no[n+]([O-])c1/C(=N/O)C(C)(C)C	CYP2C19 inhib 59.4
Cn1c(=O)c2c(nc(N3CCCCCC3)n2Cc2cccc3ccccc23)n(C)c1=O	CYP2C9 inhib 90, CYP2C19 inhib 76
CC1CCc2cc(F)ccc2N1C(=O)CN1C(=O)c2ccccc2C1=O (stereo not given)	none
COC(=O)c1[nH]c2ccccc2c1NC(=O)CN1CCN(c2cccc(OC)c2)C(C)C1 (stereo not given)	none
Cc1ccc(C)c(Cn2c(=O)n(-c3ccc(CC(=O)NCc4ccco4)cc3)c(=O)c3sccc32)c1	none
CCOc1ccc(C(=O)NCC(=O)OCC(=O)N2C(C)CCCC2C)cc1 (stereo not given)	none
CCCCCCC(=O)Nc1ccc(C(=O)N2CCCC2)cc1	none
COc1ccc(OC)c(S(=O)(=O)NC2CCCCC2)c1	none
Cc1cccc(Cn2c(=O)n(Cc3ccco3)c(=O)c3ccccc32)c1	CYP2C9 inhib 62
CSc1nncc(=O)[nH]1	none
C=CCn1c(SCC(=O)NCc2ccc3c(c2)OCO3)nc2scc(-c3ccccc3)c2c1=O	CYP2C9 inhib 54
Clc1cccc(-c2nn3c(-c4cccc(Cl)c4)nnc3s2)c1	none
Fc1cc(Br)ccc1NC(=S)NCCc1ccccc1	CYP2C19 inhib 76
COC(=O)C1CCN(c2nc3ccccc3nc2C(C#N)C(=O)OCC(C)C)CC1 (stereo not given)	none
CCC(=O)N1CCN(c2ccc(Cl)cc2NC(=O)c2ccc(N3CCCC3)c([N+](=O)[O-])c2)CC1	none
CN(Cc1ccccc1)C(=O)CCn1c(=O)oc2ccccc21	CYP2C19 inhib 93
CCOC(=O)C(C(=O)Nc1nccs1)C1CCCCC1 (stereo not given)	CYP2C9 inhib 76.9, CYP2C19 inhib 68.6
CCn1c(SCC(=O)N2CCN(c3ccccc3F)CC2)nnc1-c1ccoc1C	CYP2C9 inhib 53, CYP2C19 inhib 54
CCn1c(CSc2nc3ccccc3s2)n[nH]c1=S	CYP2C19 inhib 73
Cc1ccc(CN2C(=O)c3ccccc3C2C(=O)NCc2cccnc2)cc1 (stereo not given)	CYP2C9 inhib 51, CYP2C19 inhib 71
COc1cc(/C=N/NC(=O)C(C)n2nnc3ccccc32)ccc1O (stereo not given)	none
CC(C)CCOc1ccc(C(=O)NCCC(=O)N2CCOCC2)cc1	none
O=C(NCCOc1ccccc1Cl)c1cc(F)c(F)cc1Cl	none
CC1=C(C(=O)Nc2cccnc2)C(c2ccc3c(c2)OCO3)C2=C(CCCC2=O)N1 (stereo not given)	none
O=C(Cn1nc(Cc2cccnc2)c2ccccc2c1=O)NCc1ccc2c(c1)OCO2	CYP2C9 inhib 88.6, CYP2C19 inhib 56.5
CC1Cc2ccccc2N1C(=O)Cn1c(=O)oc2cc(S(=O)(=O)NC3CCCC3)ccc21 (stereo not given)	CYP2C9 inhib 69.2
Cc1ccccc1NCCNc1ccccc1C	CYP2C19 inhib 83
O=C(NCCCn1ccnc1)Nc1ccc(Cl)cc1	CYP2C9 inhib 98, CYP2C19 inhib 97
